The record followed here is PubChem BioAssay AID1347165 (National Center for Advancing Translational Sciences (NCATS), 2019).

The campaign covered roughly 220,000 compounds. About 5,700 (2.6%) were called active. Where a call stands in place of a potency, no number is given. Not shown: some 18% with an inconclusive outcome. Calls come from the whole dose curve; as a rule, active = well fitted inhibition curve with a large enough effect; inconclusive = small, poorly fitted or top-dose-only effect; inactive = no such curve, though single readings can be large or run the other way. The full list was thinned out, with actives kept by preference.
Potency is the fitted concentration of half-maximal effect.

Lysine-specific demethylase 5B (Homo sapiens), sequence (Q9UGL1 whole entry, looked up): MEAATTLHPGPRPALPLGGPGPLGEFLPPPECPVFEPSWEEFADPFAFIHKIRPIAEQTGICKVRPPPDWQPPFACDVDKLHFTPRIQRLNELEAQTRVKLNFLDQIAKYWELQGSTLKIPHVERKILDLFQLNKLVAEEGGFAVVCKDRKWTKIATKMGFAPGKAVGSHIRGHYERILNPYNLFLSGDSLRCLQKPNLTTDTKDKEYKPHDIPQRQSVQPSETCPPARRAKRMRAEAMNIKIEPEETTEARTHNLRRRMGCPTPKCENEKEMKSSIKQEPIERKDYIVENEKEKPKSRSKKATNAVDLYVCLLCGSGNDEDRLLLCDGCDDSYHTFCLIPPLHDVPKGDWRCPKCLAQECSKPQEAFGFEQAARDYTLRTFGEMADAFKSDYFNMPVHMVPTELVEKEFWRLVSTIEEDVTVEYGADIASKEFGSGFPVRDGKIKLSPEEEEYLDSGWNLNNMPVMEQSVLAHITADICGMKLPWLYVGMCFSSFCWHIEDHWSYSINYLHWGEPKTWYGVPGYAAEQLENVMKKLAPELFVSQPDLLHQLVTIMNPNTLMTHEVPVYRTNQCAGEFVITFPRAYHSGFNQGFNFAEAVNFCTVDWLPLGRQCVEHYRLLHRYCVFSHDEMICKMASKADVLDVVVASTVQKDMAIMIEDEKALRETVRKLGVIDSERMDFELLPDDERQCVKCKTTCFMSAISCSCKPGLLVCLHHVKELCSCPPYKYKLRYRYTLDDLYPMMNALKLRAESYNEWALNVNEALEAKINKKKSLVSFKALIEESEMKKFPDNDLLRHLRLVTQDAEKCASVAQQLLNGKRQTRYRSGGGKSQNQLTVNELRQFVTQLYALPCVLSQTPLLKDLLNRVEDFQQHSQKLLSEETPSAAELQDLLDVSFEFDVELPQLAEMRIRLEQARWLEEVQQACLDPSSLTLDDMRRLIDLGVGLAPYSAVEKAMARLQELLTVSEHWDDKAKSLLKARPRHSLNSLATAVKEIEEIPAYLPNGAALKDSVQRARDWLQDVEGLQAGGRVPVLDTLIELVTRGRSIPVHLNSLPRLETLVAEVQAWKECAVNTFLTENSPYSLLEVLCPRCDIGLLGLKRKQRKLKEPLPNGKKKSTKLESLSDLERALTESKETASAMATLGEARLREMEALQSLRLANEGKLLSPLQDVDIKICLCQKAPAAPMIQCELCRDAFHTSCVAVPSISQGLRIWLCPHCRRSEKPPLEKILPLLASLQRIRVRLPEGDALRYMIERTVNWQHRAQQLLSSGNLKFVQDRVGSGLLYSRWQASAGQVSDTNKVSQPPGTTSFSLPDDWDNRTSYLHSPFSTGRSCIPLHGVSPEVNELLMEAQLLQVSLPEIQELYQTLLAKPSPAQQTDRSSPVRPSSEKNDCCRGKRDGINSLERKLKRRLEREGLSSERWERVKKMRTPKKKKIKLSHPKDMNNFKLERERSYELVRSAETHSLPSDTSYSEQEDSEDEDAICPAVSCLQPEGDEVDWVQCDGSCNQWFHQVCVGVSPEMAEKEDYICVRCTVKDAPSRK

For the experiment, the target named is Lysine-specific demethylase 5B (Homo sapiens) (UniProt Q9UGL1). Put plainly: Primary screen for KDM5B Histone Demethylases FDH-coupled qHTS. Note: nearly all actives have a fitted effect of over 70% in size. The note with it: FDH-coupled NADH fluorescence (FDH is formaldehyde dehydrogenase); series mostly up to 57.7 µM. From the text:
Assay Submitter (PI): Qin Yan, Ph.D. (Yale University) and Xiaodong Cheng, Ph.D. (MD Anderson) This project was funded as part of the NCI NEXT Program and Chemical Biology Consortium (CBC) The histone demethylases, KDM5A and KDM5B catalyze the demethylation of lysine 4 on histone H3 (H3K4me3/2). They are overexpressed in a variety of cancers and have been implicated in cancer cell growth, metastasis, drug resistance, and tumor growth. KDM5A is amplified and overexpressed in breast and gastric cancer; and is translocated in leukemia. While KDM5B is highly expressed in human mammary tumors and breast cancer cell lines, but not in normal adult breast tissue. Moreover, knockdown of KDM5B leads to upregulation of tumor suppressor genes, including BRCA1. The goal of this project is to employ qHTS to identify selective small molecule inhibitors of KDM5A/B demethylase activity to better understand the role of KDM5 in cancer and to develop novel therapies. We employed an FDH-coupled assay previously reported by Sakurai et al. to monitor in vitro KDM5 demethylase activity. Compounds showing dose response inhibition are re-acquired, validated, and tested for non-specific interference with the formaldehyde dehydrogenase (FDH) counterscreen. True inhibitors are validated using an AlphaLisa secondary screen, which employs an H3K4(me2-1)-specific antibody to monitor demethylation of a biotin-tagged H3K4(me3) peptide substrate. Inhibitors are profiled against KDM4A and KDM6A AlphaLisa counterscreens to determine level of demethylase specificity; and against the TruHits counterscreen to eliminate non-specific inhibitory activity on the AlphaLISA detection method. Selective inhibitors identified from the primary and secondary screening are tested in cells using immunofluorescence to monitor global H3K4 tri-methylation as a measure of KDM5A/B inhibition. Early Translation Branch (ETB) National Center for Advancing Translational Sciences (NCATS), Rockville, MD National Institute of Health (NIH), Bethesda, Maryland [1] Sakurai, M et al. A miniaturized screen for inhibitors of Jumonji histone demethylases. Mol Biosyst. 2010 Feb;6(2):357-64. doi: 10.1039/b912993f. Epub 2009 Oct 8.
Materials: 1536-well Black, solid bottom, medium binding assay plate is purchased from Greiner Bio-one. The enzymes (KDM5B) and substrate (H3K4me3/2) are provided by the principal investigators. The buffer for this assay is composed of 50mM HEPES at pH 7.5 with 0.01% Tween-20. FDH coupled Demethylase qHTS protocol: Three microliter enzyme mix (buffer + 200nM KDM5BDeltaAP final concentration) is dispensed into the assay plate using the BioRAPTR Flying Reagent Dispenser (FRD; […]). Compound (at various final concentration) and control solution is pin transferred to the assay plate using the Kalypsys 1536-pin tool apparatus. The assay plate is incubated for 10 min at room temperature followed by addition of 1uL substrate mix (buffer + 100uM ascorbic acid, 50uM ferrous ammonium sulfate, 12.5uM H3K4Me3, 25uM a-ketoglutarate, 0.25 mM NAD+, 0.25 U/mL formaldehyde dehydrogenase using the FRD yielding a total reaction volume of 4 uL. Initial fluorescence (Read1) is detected using the PerkinElmer ViewLux plate reader equipped with 340 nm excitation and 450 nm emission filters. The final fluorescence (Read2) signal is obtained after 30 min of room temperature incubation. Delta RFU is calculated (Read2 - Read1) and is used to generated dose response curves.
In general terms: In qHTS, concentration-response curves come from the screen itself.
With `O=C(NCC1Cn2cccc2C(=O)N1Cc1ccccc1)c1ccco1` (centres undefined), the Potency result was “inactive”. As for `COc1ccc2[nH]c(C(=O)N3C[C@@H](Oc4ccccc4)C[C@H]3C(=O)N3CCCC3)cc2c1`, the entry is “inactive”; as for `CNC(=O)c1cccc(CNC(=O)C=C(C)C)c1`, “inactive”.

For `COc1ccc(C(=O)N[C@H]2C[C@@H](c3nc(-c4ccc(OC)cc4)no3)N(C)C2)cc1`, the Potency result was “inactive”.

On to `CCC(=O)c1ccc(OC(=O)c2cc3ccccc3oc2=O)cc1`, for which the Potency entry was “inactive”.

Regarding `COc1ccc(OC2CN(CC3CCCCC3)C2)cc1`, the Potency entry is “inactive”.

For `O=C(Nc1cc(F)ccc1F)N1CCC2(CC1)Oc1ccccc1C(=O)N2Cc1ccccc1F`, the Potency result was “inactive”. With `Cc1nc2c(c(NC3CC3)n1)CCN(C(=O)CCc1cccnc1)CC2`, the Potency entry was “inactive”.

As to `COc1cccc(CNC(=O)Cn2c(N(C)Cc3ccccc3)nc(C)cc2=O)c1OC`, the Potency result was “inactive”. `O=C(Nc1cccn2nc(C3CCC3)nc12)c1cccc(F)c1`: the Potency entry is “inactive”. For the compound `Cc1c(-c2ccccc2)nc2ccccc2c1C(=O)OCC(N)=O`, the Potency result was “inactive”. Consider `Cc1cc(S(=O)(=O)c2cc3cc(F)cc(F)c3oc2=O)ccc1F`, for which the Potency result is “inactive”. In the case of `C/C=C/c1ccc(OCC(=O)N2CCN(S(=O)(=O)c3ccccc3)CC2)c(OC)c1`, the Potency result was “inactive”.

Consider `CC(C)(C)C(=O)NCCCC(=O)NCCc1cccs1`, for which the Potency entry was “inactive”. As for `Cc1cc(C)c(CNC(=O)c2nc(-c3cccc(CO)c3)cc3c2ccn3C)c(=O)[nH]1`, the figure is 35.5 µM (active); as for `NC(=O)c1ccc(OC2CCN(C(=O)CCc3ccccc3)C2)nc1` (centres undefined), “inactive”; as for `COc1ccc(-c2ccc3ncc(Nc4ccc(C(F)(F)F)cc4)n3n2)cn1`, “inactive”. As to `CCCn1c(=O)n(CC(=O)Nc2ccc(C)c(F)c2)c(=O)c2c1nc(C)n2CCOC`, the Potency result was “inactive”.

Take `COCCNC(=O)c1cc(-c2cccc(Cl)c2)on1`: the Potency result was “inactive”. As for `O=C(O)COc1ccc2c(=O)c(Oc3ccc(Cl)cc3)coc2c1`, the entry is “inactive”; as for `C=CCn1c(SCc2coc(-c3cccc(Cl)c3)n2)nnc1C1CCS(=O)(=O)C1` (centres undefined), “inactive”.

Regarding `COC(=O)c1cccc(N(CC(=O)NCC2CCCO2)C(=O)CCC(=O)Nc2cc(C)on2)c1` (centres undefined), the Potency result is “inactive”.

As to `O=C(c1cccnc1)N1CCN(c2cc(-c3ccccc3)[nH]n2)CC1`, the Potency entry was “inactive”. As for `CN(Cc1ccc(F)cc1)C(=O)NCc1ccccn1`, the entry is “inactive”; as for `Cc1ccc(C)n1-c1nnc(N2CCC(C(=O)NCc3ccccc3Cl)CC2)s1`, “inactive”.

`O=C1Nc2cnccc2C2(CCN(C(=O)c3ccccc3F)C2)O1` (centres undefined): the Potency was 31.6 µM (active). Turning to `COc1ncccc1-c1cnc2[nH]cc(CC(=O)N(C)Cc3ccccc3)c2c1`, the Potency was 28.2 µM (active). In the case of `O=C(NCc1ccc(F)cc1)c1nc(-c2ccccc2)c2ccccn12`, the Potency was 28.2 µM (active). As for `COc1ccc(CCC(=O)N2C[C@@H](Oc3ccccc3)C[C@H]2C(=O)N2CCOCC2)cc1`, the entry is “inactive”. Turning to `COCCN1CCOc2nc(-c3cccc(C)c3)ncc2C1=O`, the Potency entry is “inactive”. For `NS(=O)(=O)c1ccc(F)c(C(=O)NCc2noc(-c3ccco3)n2)c1` the value was “inactive”; for `CN(C)c1ccc(C(=O)NCc2nnc3cc(-c4nc(C5CC5)no4)ccn23)cc1`, “inactive”. For the compound `Cc1nn2c(c1-c1ccccc1C(C)C)N(C(=O)c1cnccn1)CCC2`, the Potency result was “inactive”. For `Cc1cc(N2CCC(NC(=O)c3ccc(N(C)C)cc3)C2=O)ccc1F` (centres undefined) the value was “inactive”. In the case of `Cc1cc(C)c(C(=O)Nc2ccccc2)c(SCC(=O)NC2CCCCC2)n1`, the Potency result was “inactive”. As for `CCOC(=O)c1ccoc1CN1CCCC(O)C1` (centres undefined), the entry is “inactive”. Take `Cc1ccc(C)n1-c1c(C(=O)NCCN2CCOCC2)sc2ncccc12`: the Potency entry was “inactive”. In the case of `O=C(c1cc(-c2ccccc2)n[nH]1)N1CCN(c2ncccn2)CC1`, the Potency entry is “inactive”. For `CC(Sc1ccc2c(c1)OCCCO2)C(=O)O` (centres undefined) the value was “inactive”; for `Cc1ccc2c(CN3CCN(CCc4ccccn4)CC3)cc(=O)oc2c1`, “inactive”; for `Cc1cccc(NC(CNS(=O)(=O)c2ccccc2)c2ccccc2)c1` (centres undefined), “inactive”. For the compound `N#Cc1ccccc1Sc1ccccc1C(=O)NC1CCCCC1`, the Potency entry is “inactive”. For `COc1ccc(S(=O)(=O)N(C)Cc2nc(-c3ccc(OC(F)(F)F)cc3)no2)cc1` the value was “inactive”; for `CCN(CCCNC(=O)c1nn(-c2ccc(OC)cc2)c(=O)c2ccccc12)Cc1ccccc1`, “inactive”; for `Cc1ccc(C)c(N2CCN(C(=O)Cn3nc(C)c4sc5ccccc5c4c3=O)CC2)c1`, “inactive”.

As to `CC(C)(C)c1nc(C(=O)N2CCOCC2)n2ccccc12`, the Potency was 100 µM (active). As for `Cc1ccccc1CN1C(=O)c2ccccc2Sc2ccc(C(=O)NCCCN3CCOCC3)cc21`, the entry is “inactive”.

In the case of `COc1ccc2cc(C(=O)N3C[C@@H](Oc4ccccc4)C[C@H]3C(=O)N3CCOCC3)[nH]c2c1`, the Potency is 28.2 µM (active). On to `O=[S+]([O-])(Nc1cccnc1)c1ccc2c(c1)OCCN(Cc1cscn1)C2`, for which the Potency is 35.5 µM (active). On to `c1ccc(-c2noc(-c3ccccc3OC3CCNC3)n2)cc1` (centres undefined), for which the Potency is 20 µM (active). With `CCCS(=O)(=O)N1Cc2c(ncn2Cc2ccc(Cl)cc2)C[C@H]1C(=O)OC`, the Potency result was “inactive”. For `COc1ccc2cc(C(=O)N3CCC(C(C)C(=O)NCCCN4CCCC4)CC3)[nH]c2c1` (centres undefined) the value was “inactive”.

As for `CC(C)c1nccn1CCCNc1nc(-c2ccncc2)nc2c1cnn2C`, the Potency is 22.4 µM (active). Regarding `O=C(CCc1ccccc1)NCCn1cccc1-c1nc(-c2ccc3c(c2)OCO3)no1`, the Potency was 31.6 µM (active).
